Assay results from PubChem BioAssay AID493084 (National Center for Advancing Translational Sciences (NCATS), 2011).
The whole screen tested about 360,000 compounds, of which about 650 (0.18%) were called active. Many of the other results were omitted from the sample, so actives are more common in it than they were. Unmarked numbers belong to inactive results. No stated cut-off is given here; in the data, active means activation above about 30%; inactive means the rest.
Further: 0% is about no effect.

What follows are compounds tested against Thyrotropin-releasing hormone receptor (Homo sapiens) (UniProt P34981) (assay: qHTS for Small Molecule Agonists and Allosteric Enhancers of Human TRH Receptor: Primary Screen for Agonists.). Settings: TRHR cells, calcium flux fluo-8, FDSS agonist mode; at 2 µM; active compounds read high.
Sequence of Thyrotropin-releasing hormone receptor (Homo sapiens) (P34981 whole entry, looked up): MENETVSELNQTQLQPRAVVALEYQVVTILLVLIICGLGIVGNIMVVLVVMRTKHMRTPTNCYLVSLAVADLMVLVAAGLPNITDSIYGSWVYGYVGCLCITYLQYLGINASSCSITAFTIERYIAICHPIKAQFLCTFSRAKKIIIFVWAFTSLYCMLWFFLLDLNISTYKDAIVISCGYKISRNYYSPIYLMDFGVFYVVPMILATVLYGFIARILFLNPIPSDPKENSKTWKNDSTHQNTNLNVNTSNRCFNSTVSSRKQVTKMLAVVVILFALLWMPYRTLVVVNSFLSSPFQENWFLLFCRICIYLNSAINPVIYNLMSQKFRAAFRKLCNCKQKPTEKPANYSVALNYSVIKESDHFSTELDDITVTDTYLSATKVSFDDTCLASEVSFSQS
Excerpt: NIH Chemical Genomics Center [NCGC] NIH Molecular Libraries Probe Centers Network [MLPCN] MLPCN Grant: MH089816-01 Assay Submitter (PI): Marvin Gershengorn This project aims to identify small drug-like molecules that activate (agonists) the thyrotropin releasing hormone (TRH) receptor (TRHR) or enhance its TRH-stimulated activity (allosteric enhancers). TRHR, a drug-accessible cell surface receptor expressed in specific brain regions, and its ligand TRH have been implicated in several central nervous system disorders, including depression and anxiety. Small molecule TRHR agonists or allosteric enhancers that are metabolically stable and able to cross the blood-brain barrier might serve as probes to elucidate the roles of brain TRH receptors in animal models, and might be valuable as lead compounds for the development of drugs to treat patients with central nervous system disorders. Upon TRHR-Gq activation in TRHR cells, intracellular calcium is released from stores in the endoplasmic reticulum. […] This primary screen measures compound-induced activation of calcium release.
For the HTS assay freshly prepared cells are plated at a density of 2000/well in 3 ul of complete DMEM medium containing 10% serum in 1536-well plates and cultured over night at 37 C in a humidified incubator with 5% CO2. The next day, 2 ul of a no wash calcium dye (ABD Bioquest) was added to the cells and plates were incubated at room temperature for 1 hour. For the assay, assay plates were loaded into the FDSS kinetic plate reader. A 10 cycle (1 second/cycle) baseline measurement is taken and then the FDSS online 1536 pintool delivers 23 nl of compound library (as well as TRH controls) to the plate. The plate is measured for kinetically at 1 cycle/sec for 180 seconds and is considered to be the agonist portion of the assay (eg, compounds which activate a positive calcium response during this portion are flagged as potential agonists). Following the 180 second read, 1 ul of either an EC20 (positive modulation assay) is delivered by an onboard pipette head. Measurements are taken kinetically for an additional 180 seconds. TRHR FDSS Screening Protocol 1. Reagent, 3 uL 2000 cells/well 1536 TC treated Black plate in media containing 10% FCS 2. Time, 18 hours, 33.5C 5% CO2 (cells grown at 37C) 3. Reagent, 2 uL ABD fluo-8 Ca dye 4. Time, 30 min-1.5hrs hours, Room temp (6 plates/batch) 5. Detector, EX 480/EM 530C, FDSS 10 cycles baseline (1sec/cycle) 6. Compound, 23 nL of stock solution from library 7. Detector, EX 480/EM 530C, FDSS […] (1sec/cycle) Agonist mode 8. Compound, 1 ul EC20 of TRH made up in HEPES HBSS, 10 nM final 9. Detector, EX 480/EM 530C, FDSS 100 cycles (1sec/cycle) Potentiator mode
`COc1ccccc1NC(=O)CSc1oc(-c2ccco2)nc1S(=O)(=O)c1ccc(Br)cc1` was tested, and the activation was -0.526%.
`COc1cccc2cc(-c3nc(Cl)c4c5c(sc4n3)CC(C)CC5)c(=O)oc12` (stereo not drawn) showed an activation of 0.639%.
With `COc1cccc(C(=O)c2sc3nc(-c4ccccc4)cc(C(F)(F)F)c3c2N)c1` the activation was 106% (active).
For `N#C/C(=C/c1ccc(N2CCCCC2)o1)C(=O)NCCc1c[nH]c2ccccc12`, the activation was 43.2% (active).
`O=C(Cn1nc(Cc2cccnc2)c2ccccc2c1=O)N1CCN(c2ccccc2F)CC1` was tested, and the activation was -1.92%.
In the case of `Cc1ccc(Cn2ncc3c4sc(C)cc4n(C)c3c2=O)c(C)c1`, the activation is reported as 0.195%.
With `CCc1ccccc1NC(=O)c1sc2nc3c(cc2c1N)CN(Cc1ccccc1)CC3` the activation was 0.215%.
In the case of `CC1=CC2=NC(=O)/C(=C/c3coc4ccccc4c3=O)C(=N)N2O1`, the activation is reported as 111% (active).
`COc1ccc(-c2cc(C(=O)NCc3cc(OC)c(OC)c(OC)c3)[nH]n2)cc1` was tested, and the activation was -0.734%.
Work on `Cc1cccc(NC(=O)N2CCC(CN3CCc4ccccc4C3)CC2)c1C` yielded an activation of -0.238%.
For `CCOc1cc(/C=C(\C#N)c2nc(-c3cccs3)c(NC(C)=O)s2)ccc1O`, the activation was 37.3% (active).
In the case of `COc1ccc(-n2c(SCC(=O)Nc3ccc(Cl)c(C)c3)nc3n[nH]c(C)c3c2=N)cc1`, the activation is reported as 0.481%.
`Cc1cccc(CC(=O)N2CC(=O)Nc3ccc(F)cc3C2c2ccccc2)c1` (stereo not drawn) gave an activation of -0.138%.
With `Cc1ccccc1C(=O)NCc1nc(-c2ccc(Cl)cc2)no1` the activation was -0.152%.
Work on `O=C(NCCCCc1ccccc1)C1CC(c2ccc([N+](=O)[O-])cc2)=NO1` (stereo not drawn) yielded an activation of -1.16%.
`CCOc1ccccc1N(CC)C(=O)c1cc2ccc3cccnc3c2[nH]1` was tested, and the activation was 2.85%.
For `Cc1nn(C)cc1N1C(=O)c2cccc3c(N)ccc(c23)C1=O`, the activation was 172% (active).
With `COc1cccc2c1cc1c(=O)n(CC(=O)N3CCN(c4ccccc4)CC3)nc(C)n12` the activation was 0.0688%.
With `Cc1ccc(CNC(=O)CCNS(=O)(=O)c2ccc3c(c2)oc(=O)n3C)cc1` the activation was -0.309%.
Work on `Cc1ccccc1C(=O)Nc1sc2c(c1C(=O)N1CCC(C)CC1)CCCC2` yielded an activation of -0.34%.
Work on `CCOC(=O)c1ccc2[nH]c3c(c2c1)CCCC3NC=O` (stereo not drawn) yielded an activation of 0.37%.
`COc1ccccc1C(=O)Nc1c(C(=O)N(C)Cc2ccccc2)sc2nc(C)c(Cl)c(C)c12` gave an activation of -1.19%.
Compound `COc1ccc(C2C(=O)N(C3CCCCC3)CC(=O)N2Cc2ccccc2Cl)cc1OC` (stereo not drawn) has an activation of -1.14%.
